# Out of some 310,000 compounds screened, about 14,000 (4.5%) showed an effect of 50% or more. Effects have a minus sign here. The sample as a whole holds a higher share of strong results than the screen did.
# Biological target: human ether-à-go-go-related gene (hERG) potassium channel (human, UniProt Q12809)
# Assay: primary screen, population patch clamp on CHO cells stably expressing hERG; higher = less effect of the substance
# 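Note: peak tail current of the secondary pulse compared with the same well before compound.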
# Chain of human ether-à-go-go-related gene (hERG) potassium channel (Q12809 whole entry, looked up): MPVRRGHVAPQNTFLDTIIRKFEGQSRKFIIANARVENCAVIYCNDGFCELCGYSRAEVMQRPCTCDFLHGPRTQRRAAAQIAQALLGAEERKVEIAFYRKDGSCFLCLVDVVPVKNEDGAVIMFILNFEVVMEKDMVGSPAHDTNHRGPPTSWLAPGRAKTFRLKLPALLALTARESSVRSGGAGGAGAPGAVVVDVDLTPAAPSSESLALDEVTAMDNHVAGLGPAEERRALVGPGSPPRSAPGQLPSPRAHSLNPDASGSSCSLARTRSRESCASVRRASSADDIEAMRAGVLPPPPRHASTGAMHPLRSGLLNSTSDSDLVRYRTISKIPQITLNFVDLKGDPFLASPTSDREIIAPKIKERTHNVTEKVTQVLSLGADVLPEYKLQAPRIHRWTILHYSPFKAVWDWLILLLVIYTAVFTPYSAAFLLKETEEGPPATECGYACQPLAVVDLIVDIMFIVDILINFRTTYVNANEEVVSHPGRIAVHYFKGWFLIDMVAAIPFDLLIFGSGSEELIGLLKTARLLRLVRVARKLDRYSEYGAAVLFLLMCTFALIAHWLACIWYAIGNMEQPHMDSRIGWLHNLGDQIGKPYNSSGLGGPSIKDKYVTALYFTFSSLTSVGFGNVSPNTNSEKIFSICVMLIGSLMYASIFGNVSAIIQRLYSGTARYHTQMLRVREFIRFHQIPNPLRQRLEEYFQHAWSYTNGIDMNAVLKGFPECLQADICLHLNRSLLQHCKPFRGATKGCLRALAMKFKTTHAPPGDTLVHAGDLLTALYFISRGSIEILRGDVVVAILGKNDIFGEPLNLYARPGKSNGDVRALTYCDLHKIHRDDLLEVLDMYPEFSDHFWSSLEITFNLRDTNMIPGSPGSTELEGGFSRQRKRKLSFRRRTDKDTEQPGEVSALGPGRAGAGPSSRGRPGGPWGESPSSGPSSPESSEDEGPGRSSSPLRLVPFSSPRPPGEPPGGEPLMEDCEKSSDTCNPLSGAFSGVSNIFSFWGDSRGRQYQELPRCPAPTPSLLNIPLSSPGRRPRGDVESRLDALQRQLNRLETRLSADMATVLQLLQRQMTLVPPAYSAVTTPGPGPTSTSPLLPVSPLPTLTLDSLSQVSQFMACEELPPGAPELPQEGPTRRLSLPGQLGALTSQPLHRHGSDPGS
row,Compound,"hERG current change (%, negative = inhibition) at 10uM [%]"
1,N=c1oc2ccccc2cc1C(=O)Nc1ccc(F)cc1,16.5
2,O=S(=O)(CCc1nc2ccccc2o1)c1ccc(Cl)c(Cl)c1,13.4
3,COc1ccc(S(=O)(=O)Cc2ccc(C(=O)NCCCN(C)c3ccccc3)o2)cc1,-59.4
4,Cc1ccccc1NS(=O)(=O)c1ccc(C(=O)NCCCN2CCOCC2)cc1,9.08
5,O=C1CC(C(=O)N2CCc3ccccc32)CN1c1ccc(F)cc1 (centres unmarked),-55.3
6,Nc1nonc1-n1nnc(C(=O)N/N=C/c2cccc(O)c2)c1CN1CCCC1,7.84
7,CN(C)C(=C(C#N)C#N)N1CCN(c2ccc(Cl)c(Cl)c2)CC1,-63.2
8,CCOC(=O)C1C(=O)C=C(c2ccc(C)cc2)CC1c1ccccc1 (centres unmarked),28.2
9,Cn1c(-c2ccccc2)cnc1NCc1cccc([N+](=O)[O-])c1,-72
10,O=C(COC(=O)C1CSC2(c3ccc(F)cc3)CCC(=O)N12)NC(=O)NC1CCCC1 (centres unmarked),-4.24
11,Cc1ccc(C(OCC(O)CNC(C)c2ccccc2)c2ccccc2)cc1 (centres unmarked),-58.2
12,COc1ccccc1N1CCN(C(=O)C(CC(C)C)NC(=O)C2CCCCC2)CC1 (centres unmarked),-16.6
13,CCOc1ccc(C(=O)CCC(=O)NC(CC(C)C)C(=O)OC)cc1 (centres unmarked),-2.17
14,Cc1ccc(C(=O)N2CCC(C(=O)Nc3cccc([N+](=O)[O-])c3)CC2)cc1,-80.1
15,COc1ccccc1CCN1CCCC(CN(C)C(=O)c2ccc3nc[nH]c3c2)C1 (centres unmarked),12.1
16,Cc1cc(C)nc(-n2nc(C)cc2NC(=O)C(C)C)n1,16.9
17,CCOc1cc(C(=O)OCC(=O)N(C)c2ccccc2)cc(OCC)c1OCC,-17.6
18,N#CCSc1nnc(-c2cccnc2)n1-c1ccccc1,-7.93
19,COc1ccc(C(=O)CCN2CCN(c3ccc(OC)cc3)CC2)cc1,-73.1
20,O=[N+]([O-])c1ccc(N2CCN(S(=O)(=O)c3ccc(Cl)cc3)CC2)cc1NCc1cccnc1,2.59
21,CCOC(=O)N1CCC(n2c(SCC(=O)N3CCCC3)nc3ccccc3c2=O)CC1,-20.9

row,Compound,"hERG current change (%, negative = inhibition) at 10uM [%]"
1,Cc1ccc(C(C)(C)C)cc1S(=O)(=O)Nc1nc2ccccc2nc1Cl,-33.6
2,Cc1ccc(-c2csc3nc4c5ccccc5c(NCCCN(C)C)nn4c(=O)c23)cc1,-78
3,CCn1c(SCC(=O)c2ccc3ccccc3c2)nnc1-c1cccs1,-8.29
4,CCc1c(C)nc2ncnn2c1Nc1ccccc1C,-34.1
5,Cn1cnnc1SCC(=O)c1ccc(O)c(O)c1,18.7
6,CC(c1ccccc1)n1cncc1C(=O)O (centres unmarked),18
7,COC(=O)c1c(C)oc(C)c1S(=O)(=O)N1CCCCC1,9.1
8,O=C(NCCCN1CCc2ccccc2C1)Nc1ccc(Br)cc1,-71.7
9,Cc1cccc(C(=O)OCC(=O)NC(=O)Cc2ccccc2)c1O,13.8
10,CSc1cccc(NC(=S)N2CCC(N(C)C3CCCCC3C)CC2)c1 (centres unmarked),-58.2
11,Cc1cc(C)n(C(=O)COc2c(C)cccc2C)n1,11
12,CCn1c(CNC(=O)c2ccc(OC)c(OC)c2)nnc1SCC(=O)c1ccc(OC)cc1,-0.747
13,C=CC(=O)N=c1sc2ccccc2n1-c1ccccc1,-6.08
14,Cn1ncc(Cl)c(Oc2ccc(C(C)(C)C)cc2)c1=O,-26
15,CC(=O)c1cccc(OCC(O)CN2CCN(C(=O)c3ccco3)CC2)c1 (centres unmarked),-2.19
16,CCOC(=O)c1cccc(COC(=O)c2cccc(-c3nnc(-c4ccccc4)o3)c2)c1,-2.94
17,COc1ccc(Cl)cc1S(=O)(=O)N1CCCC(C(=O)NCc2ccncc2)C1 (centres unmarked),-25.7
18,COc1ccc(CSCCc2n[nH]c(=S)n2-c2ccccc2)cc1C,0.99
19,CCn1c(CSc2nc(C)cc(C)n2)nnc1SCC(=O)Nc1nc(-c2ccccc2)cs1,-9.09
20,Cc1ccc(NC(=O)N(CCCN2CCOCC2)Cc2cc3cc4c(cc3[nH]c2=O)OCO4)cc1,-42
21,COc1ccc2cc(-c3[nH]ncc3CN3CCCC3c3nonc3C)ccc2c1 (centres unmarked),0.998

row,Compound,"hERG current change (%, negative = inhibition) at 10uM [%]"
1,COc1c(C)cc(C(=O)C2CCCN(C(=O)/C=C/c3ccccn3)C2)cc1C (centres unmarked),-15.8
2,CCOc1ccc(NC(=O)c2ccc(-c3csc(C)n3)cc2)cc1,16.5
3,COc1ccccc1CNC(=O)CCc1nc2ccccc2c(=O)[nH]1,-1.26
4,CC[N+](C)(CC)CC(O)COCC1COc2ccccc2O1.[I-] (centres unmarked),1.73
5,Cc1onc(-c2ccccc2Cl)c1C(=O)Nc1cccc(-c2nc3ncccn3c2C)c1,-63
6,CCC/C(=N\NC(=O)CNC(=O)c1ccc(Cl)cc1)c1ccccc1,-1.56
7,C/C(=N\Nc1ccccc1)c1c(O)n(Cc2ccccc2)c(=O)[nH]c1=O,8.42
8,O=C(c1ccco1)N1CCC(c2nc(-c3ccc(F)cc3)no2)CC1,-41.8
9,Cc1nc(C)c(C(=O)N2CCCC(C(=O)c3ccc(Cl)cc3C)C2)s1 (centres unmarked),-23
10,COC(=O)c1nc(NC(=O)c2ccccc2)n[nH]1,-9.58
11,O=C(NCN1C(=O)C2C3C=CC(C3)C2C1=O)Nc1ccccn1 (centres unmarked),9.67
12,Cc1c(C)c(C)c(S(=O)(=O)NCCc2ccccn2)c(C)c1C,-7.95
13,CCN(CC(=O)Nc1c(F)cccc1F)C(=O)C1CCCN(C(=O)c2ccc(Cl)cc2)C1 (centres unmarked),-31.5
14,COc1ccc(OCc2nnc(SCC(=O)N3CCCc4ccccc43)n2-c2ccc(C)cc2)cc1,-3.12
15,Cc1ccc2c(CC(=O)OC3CCOC3=O)coc2c1 (centres unmarked),3.85
16,Br.C=CCN1C(c2ccc(OCC)cc2)=CS/C1=C(\C#N)c1nnc2n1CCCCC2,-37.9
17,CC(=O)c1ccc(NS(=O)(=O)c2cccc(C)c2)cc1,-1.86
18,O=C(CSc1ncnc2c1cnn2-c1ccccc1Cl)N1CCN(C(=O)c2ccco2)CC1,-65.7
19,Cc1ccc(CS(=O)Cc2ccc(C(=O)NC3CCCCC3)o2)cc1 (centres unmarked),2.31
20,COc1ccc(C)cc1-n1nnnc1SCc1csc(C)n1,-16.2
21,Cc1ccc(C(=O)Nc2cccc(C(F)(F)F)c2)cc1Nc1cnccn1,-38.4

row,Compound,"hERG current change (%, negative = inhibition) at 10uM [%]"
1,CCCOc1ccc(OCCOCCN2CCc3ccccc3C2)cc1,-64.7
2,CC1(c2ccccc2)NC(=O)N(CC(=O)Nc2nnc(C3CC3)s2)C1=O (centres unmarked),12.1
3,CCN(CC)c1cc(C)c2cc(NC(=O)c3cccs3)ccc2n1,-72.2
4,Oc1ccc(Cl)cc1CNCc1ccc(Cl)cc1,-3.68
5,COc1ccccc1N1CCN(Cc2ccco2)CC1.O=C(O)C(=O)O,-26.4
6,CCOC(=O)C1CCN(C(=O)c2cc(S(=O)(=O)N3CCc4ccccc43)ccc2OC)CC1,-60.3
7,Cc1ccc(S(=O)(=O)Oc2cccc(N3C(=O)C4CC=CCC4C3=O)c2)cc1 (centres unmarked),-17.3
8,Cc1ccc(-c2ccc(C(=O)NCCCNC(=O)c3cnccn3)o2)cc1Cl,25.5
9,CC(=O)Nc1ccc(S(=O)(=O)N2CCN=C2C)cc1,5.24
10,C=CCN(CC=C)S(=O)(=O)c1ccc(NC(=S)NC(=O)/C=C/c2ccc(C)cc2)cc1,6.12
11,CNC(=S)Nc1ccc([N+](=O)[O-])cc1,11.9
12,CCOc1ccc(S(N)(=O)=O)cc1-c1nc2c(C(C)(C)C)nn(C)c2c(=O)[nH]1,10.9
13,CCc1nc(Nc2ccncc2)c2oc3ccccc3c2n1.Cl,-58.5
14,COc1ccc(NC(=S)N(CCCN2CCCCC2)Cc2cccs2)cc1,-61
15,CCOC(=O)C1(CC2CCCCO2)CCN(Cc2nccn2-c2cccc(C)c2)CC1 (centres unmarked),13.2
16,CCOc1cccc(CN2CCCC(C(=O)Nc3cccc(-n4cccn4)c3)C2)c1 (centres unmarked),-56.3
17,Cc1cc(NCCCn2ccnc2)n2nc(C)c(-c3ccccc3)c2n1,-72.8
18,Cc1ccc(NC(=O)N2CCN(C(=O)c3ccco3)CC2)cc1Cl,-2.38
19,O=C(NCCCn1ccnc1)C1CCCN(S(=O)(=O)c2ccc(F)cc2)C1 (centres unmarked),10.7
20,CCCNC(=O)Cn1cccc1C(=O)c1ccccc1,14.7

# Source: article PMC4336329 (PLoS ONE, 2015)
